This is a sample that favours compounds with a hit; in the whole collection about 3.5% have one here.
BoNT-A LC inh2: inhibitors of Botulinum neurotoxin A light chain protease; hit rate 0.17% among 360,000; multiplex microsphere protease substrate cleavage, flow cytometry; AID 588499; inhibition, % at 10 µM; note: plate controls were buffer without enzyme for full effect and enzyme alone for no effect
BoNT-F LC inh: BoNT F light chain protease inhibition. Multiplex microsphere protease cleavage assay, flow cytometry. inhibition, % at 10 µM. hit rate 0.22% among 360,000. AID 588497; in the data active = inhibition above about 35%, passing the limit was not always enough; inconclusive = no clear call, values can overlap the other calls; note: plate controls were buffer without enzyme for full effect and enzyme alone for no effect
Bead autofluor: compound fluorescence in toxin protease inhibitor counterscreen; hit rate 3.1% among 360,000; AID 624483; compound autofluorescence counterscreen, microsphere flow cytometry; active compounds read high; fluorescence intensity (concentration not given with the values); in the data active = fluorescence intensity above about 16000; inconclusive = no clear call, values can overlap the other calls
Anthrax LF inh2: inhibitors of Bacillus anthracis lethal factor protease; AID 588501; hit rate 0.12% among 360,000; inhibition, % at 10 µM; multiplex microsphere protease cleavage assay, LF; P15917; note: plate controls were buffer without enzyme for full effect and enzyme alone for no effect
An asterisk follows results filed as active; ? = inconclusive. Cut-off read from the data, not from the text of the source, unless noted: active = inhibition above about 30%; inconclusive = no clear call, values can overlap the other calls; inactive = below that.

SMILES	BoNT-A LC inh2	BoNT-F LC inh	Bead autofluor	Anthrax LF inh2
O=C(/C=C/c1cccc(Cl)c1)NCCc1ccccc1	0	-10	2655	-2
CCOC(=O)c1c(C)c(C(=O)N(C)C2CCCCC2)c(C)n1C	-1	4	11136	-2
Cc1cc(N=Cc2c(O)n(-c3ccc4c(c3)OCO4)c(=O)c3ccccc23)ccn1	1	19	3749	0
CC(=O)N1CCN(CC(=O)Nc2cc(S(=O)(=O)N3CCCCC3)ccc2C)CC1	0	-3	3555	6
COc1ccc(CNCCCn2cnc3c(SC)ncnc32)cc1	0	-5	3517	-2
CCCCOC(=O)c1ccc(NC(=O)COC(=O)C2CC2C)cc1 (stereo unspecified)	0	1	3836	-2
O=C1CC(N2CCN(c3ccccc3)CC2)C(=O)N1c1cccc(Cl)c1 (stereo unspecified)	-3	17	3465	-1
CCc1c(C)nc2ncnn2c1N1CCC(C(=O)N2CCN(c3ccc(F)cc3)CC2)CC1	?	-6	24650*	-1
Cc1cc(C(=O)Nc2ccon2)c(C)o1	0	6	4012	-3
COc1ccc(-c2ccc(C(=O)Nc3cc(OC)c(OC)c(OC)c3)c3occc23)c(C)c1	-1	-11	3184	-4
Cc1ccc(N2CC(C(=O)OCC(=O)Nc3c(C)cccc3C)CC2=O)cc1 (stereo unspecified)	0	1	3387	3
CCS(=O)(=O)N1N=C(c2cccc(NS(C)(=O)=O)c2)CC1c1ccc(C)cc1 (stereo unspecified)	26	-1	21472*	17
Cc1cc(C)n(C(=O)c2ccc(C)c(S(=O)(=O)N3CCCCC3)c2)n1	-2	0	16992*	0
COC(=O)c1sccc1NC(=O)c1cc(-c2cc(C)ccc2C)nc2ccccc12	3	2	21965*	-3
CC(C)c1ccc(-c2cc(C(=O)N3N=C(C(F)F)CC3(O)C(F)F)c3ccccc3n2)cc1 (stereo unspecified)	-1	-11	10436	-7
COc1ccc(C(C(=O)NC2CCCC2)N(C(=O)c2snc(-c3ccc(F)cc3)c2N)c2ccccc2)cc1 (stereo unspecified)	-1	0	20660*	-1
O=c1[nH][nH]c2c1[C@H](c1ccc(Cl)cc1)O[C@H](C1CCCCC1)C2	0	-12	6304	-4
Cc1cccc(NC(=O)C2CCCN(C(=O)NC3CCCCC3)C2)c1C (stereo unspecified)	0	-1	22986*	-1
COc1ccc(C2N(S(=O)(=O)c3ccccc3)CCN2S(=O)(=O)c2ccc(C)cc2)cc1 (stereo unspecified)	14	14	17266*	-19
COC(=O)c1ccccc1NC(=O)C1CCCN(S(=O)(=O)c2ccccc2)C1 (stereo unspecified)	?	4	19578*	3
O=c1oc2ccccc2cc1-c1nc2c(s1)CCCC2	?	6	23234*	7
COC(=O)C1=C(C)C(c2cccs2)NC(=O)N1C (stereo unspecified)	?	0	16502*	-3
OCC[C@@H]1C[C@H](O)[C@@H](O)[C@@]2(OCc3ccc(CO)cc32)O1	0	-3	5931	5
Cn1c(SCc2c(Cl)cccc2Cl)nnc1-c1cccs1	?	5	18672*	-2
C=CCn1c(N)c(C(=O)N2CCOCC2)sc1=S	?	5	19777*	-2
SMILES	BoNT-A LC inh2	BoNT-F LC inh	Bead autofluor	Anthrax LF inh2
Cc1nn(C)c(C)c1/C=C(\C#N)S(=O)(=O)c1ccc(F)cc1	0	-6	3609	0
O=C(CCS(=O)(=O)Cc1ccc(Cl)cc1)NCCCN1CCN(c2ccccc2F)CC1	-3	-6	22031*	0
Cc1cc(C)nc(N2CCCC(C(=O)NCc3cccs3)C2)n1 (stereo unspecified)	3	3	21442*	-4
COc1ccccc1NC(=O)c1csc(-n2nc(C)cc2C(F)(F)F)n1	?	1	21807*	-2
CCOC(=O)c1c(NC(=O)CN2CCOCC2)sc(C(=O)NC)c1C	-1	-3	22110*	0
COc1ccccc1NC(=O)c1csc2c1CCCC2	?	1	19509*	-4
CCN(Cc1ccncc1)S(=O)(=O)c1ccc(C(C)=O)cc1	1	2	22742*	0
CCN(CC(=O)Nc1ccc2c(c1)OCCO2)C(=O)C(C)Oc1ccc(F)cc1 (stereo unspecified)	-2	3	?	1
O=C(c1cc2c(=O)n3ccccc3nc2s1)N1CCOCC1	-3	-4	21556*	0
CNC(=O)C1CC(=O)N(Cc2ccc(OC)c(OC)c2)C(=Nc2ccc(OC)cc2)S1 (stereo unspecified)	0	1	2904	-6
CCN(CC)S(=O)(=O)c1ccc(SCC(=O)c2c(N)n(C3CC3)c(=O)[nH]c2=O)nc1	0	-4	3601	-1
